Data: the supplement of paper PMC10338343
± gives the standard deviation. Over roughly 3,700 sequences, “pre-steady-state target cleavage rate” has its median near 0.02; the highest 2% begin near 0.23. The sample as a whole holds a higher share of the highest values than the screen did.

test system: MILI (PIWIL2) piRISC loaded with Kctd7 piRNA (26 nt); test: pre-steady-state target cleavage rate (min^-1); MIWI and MILI are mouse PIWI proteins and EfPiwi is from a freshwater sponge; tags in brackets are library labels; higher = faster piRNA-guided slicing of the target; details: guide: Kctd7 piRNA 5'p-UGUUAAUCUCUCAGAGAAGGUGACAG; auxiliary factor: 500 nM mouse GTSF1
Protocol: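 Cleave-'n-Seq: a library of target RNAs (target site embedded in constant flanks, ACAGCATTCCGCGTTAGTGATATCCG... 5' flank; DNA-blocked outside the site) at 0.1 nM was incubated with 1 nM active mouse MILI or MIWI piRISC (synthetic 5'-monophosphorylated piRNA guide) with or without 500 nM mouse GTSF1 at 33 °C for 1 min to 16 h. Uncleaved targets were sequenced and normalised to non-target controls, and the pooled three trials were fitted to a burst-and-steady-state model to give the pre-steady-state cleavage rate (min^-1; k3 is constrained to at most 1e-4). Sequence is the target site only; target names encode pairing extent (gX:gY) and contiguous / 1-mismatch / 2-mismatch / bulge geometry. Fits with R² ≤ 0 are excluded.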

Row | Sequence | pre-steady-state target cleavage rate
1 | UAGUGUGUCACCAACUCUGAGAGAUUUUGA | 0.00551 ± 0.0041
2 | UAGUGAGGUCACCUUCUCUGAGAGAUUAACA | 0.242 ± 0.016
3 | UAGUGUGUCACCGUCUCUGAGAGAUUAACA | 0.113 ± 0.012
4 | UAGUGUGUCACCUUCUUUGAGAGAUUAACA | 0.229 ± 0.016
5 | UAGUGAGUCACCUUCUCUGAGAGAGUUAACA | 0.257 ± 0.044
6 | UAGUCUCUCACCUUCUCUGAGAGUUUAACA | 0.183 ± 0.024
7 | UAGUGAGUCACCUUCUCUGAGAGACUUAACA | 0.137 ± 0.032
8 | UAGUGACACACCUUCUCUCAGACAUUAACA | 0.0383 ± 0.011
9 | UAGUGUGUCACCUUCUCUGAGAGUUAAACA | 0.146 ± 0.049
10 | UAGUGAGUCACCUUCUCUGAGAGAUUAACC [g2:g24:cont:t1C] | 0.192 ± 0.018
11 | UAGUCUGUCACCUUCUCUGAGAGAUGUAACA | 0.211 ± 0.03
12 | UAGUCUGUCACCUUCUUCUGAGAGAUUAACA | 0.0864 ± 0.021
13 | UAGUCUGUCACCAUCUCUGAGAGAUUUACA | 0.124 ± 0.018
14 | UAGUGACACACCUUCUCUGAGACAUUAACA | 0.0514 ± 0.0091
15 | UAGUCUGUCACCUUGCUCUGAGAGAUUAACA | 0.299 ± 0.059
16 | UAGUGAGUCACCUUCUCUGAGAGAUUAAUCA | 0.292 ± 0.053
17 | UAGUGAGUCUCCUUCACUGAGAGAUUAACA | 0.166 ± 0.016
18 | UAGUCUGUCACCUGCUCUGAGAGAUUAACA | 0.175 ± 0.011
19 | UAGUGACACACCUUCUCUGAGAGAUUUAACA | 0.243 ± 0.023
20 | UAGUGAGUCACCUUCUCUGAGAGAUAUAACA | 0.347 ± 0.046
21 | UAGUGUGUCACCUUCUCUGAGAGAUUAAUCA | 0.18 ± 0.032
22 | UAGUGUGUCACCUUCUCUGAGAGAUUGAACA | 0.0931 ± 0.017
23 | UAGUCUCUCACCUUGUCUGAGAGAUUAACA | 0.0068 ± 0.0039

Row | Sequence | pre-steady-state target cleavage rate
24 | UAGUCUGUCACCUUCUGCUGAGAGAUUAACA | 0.0816 ± 0.013
25 | UAGUGAGUCACCUUCUCUGAGAGAUAUACA | 0.0915 ± 0.025
26 | UAGUGACAGUGGAACACUGAGACAUUAACA | < 0.0001
27 | UAGUGUGUCACCUACUCUGAGAGAUUAUCA | 0.239 ± 0.049
28 | UAGUGACAGUGCUUCUCUGAGACAUAAACA | < 0.0001
29 | UAGUCUGUCACCUUCAGAGAGAGAUUAACA | 0.0227 ± 0.0099
30 | UAGUGAGUCACCUUCCCUGAGAGAUUAACA | 0.394 ± 0.074
31 | UAGUGUGCCACCUUCUCUGAGAGAUUAACA | 0.227 ± 0.023
32 | UAGUGUGUCACCUUCUCUGAGAGUUAACA | 0.194 ± 0.055
33 | UAGUGACAGACGUACUCUGAGAGAUUAACA | 0.014 ± 0.0034
34 | UAGUGUGUCACCUUCUCUGAGAGAUUAACCA | 0.236 ± 0.021
35 | UAGUGACACACCUACUCUGAGACAUUAACA | 0.0243 ± 0.0072
36 | UAGUGAGUCACCUUCUGAGAGAGAUUAACA | 0.074 ± 0.011
37 | UAGUGAGUCACCUUCUCCGAGAGAUUAACA | 0.394 ± 0.084
38 | UAGUGACAGACCUUGUCUGACAGAUUAACA | 0.0121 ± 0.0036
39 | UAGUCUGUCACCUCUCUGAGAGAUUAACA | 0.208 ± 0.018
40 | UAGUGACUCACCUUCUCUGAGAGAUGUAACA | 0.172 ± 0.028
41 | UAGUGACAGUGCUUCUCUGAGAGAUUAUCA | 0.00765 ± 0.0025
42 | UAGUGAGUCACCUUCUCUGACAGUUUAACA | 0.0134 ± 0.0052
43 | UAGUCUGUCACCUACUCUGAGAGAAUAACA | 0.0882 ± 0.017
44 | UAGUGUGUCACCUUCUGUGUGAGAUUAACA | 0.0302 ± 0.004
45 | UAGUGUGUCACCUACACUGAGAGAUUAACA | 0.15 ± 0.011
46 | UAGUGAGUCACCUUCUCUGAGAGAUCUAACA | 0.171 ± 0.035

Row | Sequence | pre-steady-state target cleavage rate
47 | UAGUGUGUCACCUUCUCUGAGAGAUUAAUA | 0.236 ± 0.037
48 | UAGUCUUGUCACCUUCUCUGAGAGAUUAACA | 0.341 ± 0.058
49 | UAGUGAGUCACCUUCUCUGAGAGAUUUUCA | 0.145 ± 0.044
50 | UAGUGUGUCACCUACUCUGAGAGAUUUACA | 0.25 ± 0.052
51 | UAGUGACUCACCUUCUCUGAGAGUUUUACA | 0.0214 ± 0.01
52 | UAGUGACAGUCCUUGUGUGAGAGAUUAACA | 0.0291 ± 0.0078
53 | UAGUGUGUCACCUUCUCUGAGAGAUUAACC [g2:g25:cont:t1C] | 0.202 ± 0.014
54 | UAGUCUGUCACCUUCUCUGAGAGCUUAACA | 0.148 ± 0.016
55 | UAGUGUGAGACCUUCUCUGAGAGAUUAACA | 0.101 ± 0.0091
56 | UAGUCUGUCACCUUCUCUGAGAGAUAUAACA | 0.235 ± 0.03
57 | UAGUGACUCACCUUCUCUGAGAGAUUCAACA | 0.221 ± 0.035
58 | UAGUGACACACCUUCUCUGAGAGAUUACA | 0.0753 ± 0.023
59 | UAGUCUUCACCUUCUCUGAGAGAUUAACA | 0.213 ± 0.019
60 | UAGUGUGUCACCUUGUCUGAGAGAUUAACA | 0.134 ± 0.021
61 | UAGUGACUGUCCUUCUCUGAGAGAUUAACA | 0.2 ± 0.016
62 | UAGUCAGUCACCUUCUCUGAGAGAUUAACA | 0.249 ± 0.016
63 | UAGUGUCUCACCUUCUCUGAGAGAUUAUGA | 0.0163 ± 0.0063
64 | UAGUGAGUCACCUUCUCUGAGAGAUCAACA | 0.0788 ± 0.025
65 | UAGUCGUGUCACCUUCUCUGAGAGAUUAACA | 0.199 ± 0.01
66 | UAGUCUGUCACCUUCUCUGAGAGAUUCAACA | 0.324 ± 0.061
67 | UAGUCUGUCACCUUCUCAGAGAGAAUAACA | 0.0517 ± 0.017
68 | UAGUGAGUCACCUUCUCUGAGGAGAUUAACA | 0.0247 ± 0.011
69 | UAGUGUGAUCACCUUCUCUGAGAGAUUAACA | 0.24 ± 0.018

Row | Sequence | pre-steady-state target cleavage rate
70 | UAGUGACAGUCCUUCUCUAAGAGAUUAACA | 0.0523 ± 0.012
71 | UAGUGACAGUCCUUCUCUGAGAGUAAUUGA [g8:g20:cont:t1A] | < 0.0001
72 | UAGUGACUCACCUAGUCUGAGAGAUUAACA | 0.0896 ± 0.0089
73 | UAGUGUGUCACCUACUCUGAGAGAUUAUGA | 0.0343 ± 0.015
74 | UAGUGUGUCACCUUCUCUGAGAGAUUUAACA | 0.391 ± 0.052
75 | UAGUCUGUCACCAUCACUGAGAGAUUAACA | 0.11 ± 0.0083
76 | UAGUGACAGUCCUUCUCUGAGAGAUUACCA | 0.00831 ± 0.0032
77 | UAGUGACAGACCUCUCUCUGAGAGAUUAACA | 0.0375 ± 0.0076
78 | UAGUGUGUCACCAUCUCUGAGAGAUUAUGA | 0.0243 ± 0.0082
79 | UAGUGUGUCACCUACUCUGAGAGAUUUUGA | 0.0414 ± 0.016
80 | UAGUGACACAACCUUCUCUGAGAGAUUAACA | 0.155 ± 0.018
81 | UAGUGACUCACCUUCUGUGAGAGAUUUUGA | 0.00903 ± 0.0039
82 | UAGUGACACAGGUUCUCUGAGAGAUUAACA | 0.0267 ± 0.0054
83 | UAGUGACAGUGGAAGUCUGAGAGUUAAACA | < 0.0001
84 | UAGUGAGUCACCUUCUCUGUGAGAUAAACA | 0.0242 ± 0.0096
85 | UAGUGUGUCACCCUUCUCUGAGAGAUUAACA | 0.104 ± 0.016
86 | UAGUGUGUCACCUUCUCUGAGAGAGUAACA | 0.287 ± 0.056
87 | UAGUGUGUCACCUUCGUCUGAGAGAUUAACA | 0.088 ± 0.012
88 | UAGUGACACAGGUUCUCUGAGAGAUUAAGA | 0.00675 ± 0.0025
89 | UAGUCUGUCACCUUCUCUGAGAGAUUUUCA | 0.12 ± 0.031
90 | UAGUCUGUCACCUUCUCUGAGAGAUUUAACA | 0.245 ± 0.023
91 | UAGUGUGCUCACCUUCUCUGAGAGAUUAACA | 0.205 ± 0.013
